Screening results (PubChem)
Compounds with a hit are over-represented: about 8.3% of the library has one in this group of screens.
RORgamma inh: ROR gamma (mouse) transcription inhibition; Potency, µM (doses to about 53.6 µM), inactives show at the top dose activity change, negative = inhibition, hits mostly inhibitors; AID 2551; Drosophila S2 Gal4-RORgamma UAS-luciferase reporter, 20 h; 310,000 tested, 5.4% active; note: potency is the fitted concentration of half-maximal effect; % is set by controls: 0 for no effect and ±100 for the full control effect; nearly all actives have a fitted effect of over 60% in size
Target sequence (P51450 whole entry, looked up, the tested form may be a part): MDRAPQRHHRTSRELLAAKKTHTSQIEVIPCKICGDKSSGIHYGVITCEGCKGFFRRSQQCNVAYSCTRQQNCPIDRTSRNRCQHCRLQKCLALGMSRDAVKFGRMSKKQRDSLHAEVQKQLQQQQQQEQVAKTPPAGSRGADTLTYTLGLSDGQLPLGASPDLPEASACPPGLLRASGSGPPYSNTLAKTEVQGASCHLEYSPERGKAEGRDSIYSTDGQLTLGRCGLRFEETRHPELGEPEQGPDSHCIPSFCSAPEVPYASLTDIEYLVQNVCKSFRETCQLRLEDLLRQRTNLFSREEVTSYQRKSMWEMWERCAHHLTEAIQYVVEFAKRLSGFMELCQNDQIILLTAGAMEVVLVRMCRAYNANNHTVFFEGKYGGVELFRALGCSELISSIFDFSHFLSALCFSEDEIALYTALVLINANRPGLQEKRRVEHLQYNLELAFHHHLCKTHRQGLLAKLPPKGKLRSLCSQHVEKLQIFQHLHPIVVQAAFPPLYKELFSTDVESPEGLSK
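A Gal4/UAS one-hybrid system in insect cells: metallothionein-promoter Gal4–ROR gamma fusion plus Photinus luciferase reporter. Copper sulfate 700 uM final, 20 hr ambient incubation, luminescent detection after 10 min with reagent.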
Giardia kill: Giardia lamblia killing; Giardia lamblia trophozoite viability; activity change, % at 7.66 µM, hits read low; 340,000 tested, 0.15% active; AID 540267; in the data active = activity change below about -80%; inconclusive = between about -30% and that limit;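 note: parasites exposed to compound for two days anaerobically before the ATP read; % is set by controls: 0 for no effect and ±100 for the full control effect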
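Media and compound were dispensed first, then trophozoites at 100 cells/well; plates sat 48 hrs at 37 deg C without oxygen before ATP luminescence reagent was added and read after 15-30 min at room temperature.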
VP16 counter: counter-screen for ROR gamma inhibitors: Gal4-VP16 reporter. Drosophila S2 Gal4-VP16 UAS-luciferase, luminescence, 20 h. Potency, µM (doses to about 53.6 µM), inactives show at the highest dose activity, negative = inhibition, actives largely listed as inhibitors. 310,000 tested, 3.5% active;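 note: Gal4-VP16 expression switched on by copper sulfate through the metallothionein promoter; potency is the fitted concentration of half-maximal effect; % is set by controls: 0 for no effect and ±100 for the full control effect; nearly all actives have a fitted effect of over 50% in size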
MCF10A rerep: inducers of DNA re-replication in MCF 10A breast cells. MCF 10A DNA re-replication, Hoechst nuclear intensity, 48 h. Potency, µM (top dose mostly 46.1 µM), without a hit: at the top dose activity, positive = re-replication, most hits filed as activators. 350,000 tested, 2.9% active. AID 624296; note: potency is the fitted concentration of half-maximal effect; % of control where 0% means no effect; nearly all actives have a fitted effect of over 50% in size
SW480 rerep: inducers of DNA re-replication in SW480 colon cancer cells; SW480 DNA re-replication, Hoechst DNA content imaging, 48 h; AID 624297; Potency, µM (highest dose often 46.1 µM), without a hit: at the highest dose re-replication activation, actives largely listed as activators; 340,000 tested, 1.8% active; note: potency is the fitted concentration of half-maximal effect; % of control where 0% means no effect; nearly all actives have a fitted effect of over 55% in size
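Compounds, transferred as 23 nL by pin tool, were incubated with cells for 48 hr; DNA content per nucleus was then quantified by Hoechst staining and fluorescence plate imaging.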
BCR signal inh: blocks chronic active B-cell receptor signaling. Potency, µM (series often up to 46.1 µM), inactives show at the highest dose activity change, negative = inhibition, actives largely listed as inhibitors. 340,000 tested, 0.05% active. ABC-DLBCL IkBa-CBG/CBR reporter, luminescence ratio, 4 h; active = well fitted inhibition curve with a large enough effect in the signal ratio, with a control signal flat, not every such curve was filed as active; inconclusive = small, poorly fitted or top-dose-only effect, or effect the other way, or a change in a side signal; the % refers to the signal ratio;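 note: potency is the fitted concentration of half-maximal effect; plate controls were basal doxycycline-induced cells for no effect and cells given 10 µM MG132 for full effect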
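Concentration-response series (up to 46 uM) were applied to TMD8 dual-reporter cells for 4 h at 37C with doxycycline. Green/red ratio, after filter-overlap correction, defined %Activity; red signal alone was normalised to basal cells and zero luminescence.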
* = called active by the depositor; ! = not confirmed by another sample; [ ] = remark or other dose. Unless noted, calls come from the whole dose curve; as a rule, active = well fitted curve in the direction sought with a large enough effect; inconclusive = small, poorly fitted or top-dose-only effect, or another doubt; inactive = no such curve, though single readings can be large; an effect the other way counts as inactive or inconclusive.

`CCn1c(=S)[nH]c2c(c1=O)C(C)(C)Cc1ccccc1-2` gave RORgamma inh 1µM*, Giardia kill -30, VP16 counter 3.5µM*, MCF10A rerep inconclusive, SW480 rerep -3% and BCR signal inh 2%.
For CCCC(C)(C)C(=O)Nc1ccc(Cl)cc1 the results were RORgamma inh -18% and VP16 counter 1%.
For O=S(=O)(c1cccs1)N1CCCc2ccccc21 the results were RORgamma inh -6%, Giardia kill 1, VP16 counter 17%[0.365 µM], MCF10A rerep 19%, SW480 rerep 0% and BCR signal inh -3%.
For COc1ccc(NC(=S)NCCc2ccccc2)c(OC)c1 the results were RORgamma inh 11µM*, Giardia kill -18, VP16 counter 18µM*, MCF10A rerep 3%, SW480 rerep 1% and BCR signal inh inconclusive.
For COc1ccc(CN(CC(=O)NC(C)C)C(=O)CCC(=O)Nc2nccs2)cc1 the results were RORgamma inh -1%, Giardia kill 4, VP16 counter 1%, MCF10A rerep -2%, SW480 rerep -5% and BCR signal inh 2%.
`COc1cc2c(cc1OC)C(c1cccs1)N(C(=O)c1cccnc1)CC2` (stereo not drawn) gave RORgamma inh 11%, Giardia kill 2, VP16 counter 7%, MCF10A rerep inconclusive, SW480 rerep 5.2µM* and BCR signal inh -27%.
For COC(=O)c1cc(NC(=O)c2cc(-c3ccc(C(F)(F)F)cc3)oc2C(F)(F)F)ccc1N1CCOCC1 the results were RORgamma inh 11%, Giardia kill -7, VP16 counter -5%, MCF10A rerep 22%, SW480 rerep 5.8µM* and BCR signal inh 0%.
For C=CCNC(=O)C(C)N1c2cccc3cccc(c23)S1(=O)=O (stereo not drawn) the results were Giardia kill -22, MCF10A rerep inconclusive, SW480 rerep -3% and BCR signal inh -3%.
`O=C(COc1ccccc1)NC(=S)Nc1ccc(Br)cn1` gave RORgamma inh 13µM*, Giardia kill -18, VP16 counter inconclusive, MCF10A rerep -3%, SW480 rerep -3% and BCR signal inh inconclusive.
O=C(NCc1cccc(C(F)(F)F)c1)C1CC(c2ccccc2F)=NO1 (stereo not drawn) was read as Giardia kill -1, MCF10A rerep inconclusive and SW480 rerep 1%.
CCCCSc1nnc(-c2ccccc2)c2ccccc12 was read as RORgamma inh 70%, Giardia kill -3, VP16 counter 13µM*, MCF10A rerep inconclusive, SW480 rerep 10% and BCR signal inh inconclusive.
Cn1cccc1C(=O)OCC(=O)NC1CCS(=O)(=O)C1 (stereo not drawn) was read as RORgamma inh -5%, Giardia kill -5, VP16 counter 6%, MCF10A rerep 4%, SW480 rerep 3% and BCR signal inh -4%.
CN1CCN(c2nc(-c3ccccn3)nc3ccccc23)CC1 was read as RORgamma inh -30%, Giardia kill 11, VP16 counter -17%, MCF10A rerep 23%, SW480 rerep inconclusive and BCR signal inh 6%.
CC1(C)Cc2c(cnn2-c2ccc(F)cc2)C(NC(=O)CCN2CCCC2=O)C1 (stereo not drawn) was read as RORgamma inh 43%, Giardia kill 3, VP16 counter inconclusive, MCF10A rerep inconclusive, SW480 rerep inconclusive and BCR signal inh 1%.
CC(=O)CSc1ccc(-c2nc3ccccc3[nH]2)cn1 was read as RORgamma inh 10µM*, Giardia kill inconclusive, VP16 counter 11µM*, MCF10A rerep 4%, SW480 rerep -11%[9.22 µM] and BCR signal inh 8%.
CC(=O)Oc1cc(O)c2c(c1)OC(c1ccc(OC(C)=O)c(OC(C)=O)c1)C(OC(C)=O)C2=O (stereo not drawn) was read as RORgamma inh -9%, Giardia kill 9, VP16 counter 2%, MCF10A rerep 1%, SW480 rerep -2% and BCR signal inh 9%.
Screening COc1ccc(-c2nc3ccccc3c(=O)[nH]2)cc1 returned RORgamma inh inconclusive, Giardia kill inconclusive, VP16 counter -21%, MCF10A rerep -11%, SW480 rerep 1% and BCR signal inh 9%.
Screening CC(C)Oc1cccc(-n2c(CCc3c[nH]c4ccc(Br)cc34)nc3ccccc3c2=O)c1 returned RORgamma inh 5% and VP16 counter -2%.
COc1cccc(CN2CC(C(=O)NCCN3CCOCC3)CCC2=O)c1 (stereo not drawn) was read as RORgamma inh 0%, Giardia kill -1, VP16 counter -11%, MCF10A rerep 0%, SW480 rerep -10% and BCR signal inh 6%.
N#Cc1ccccc1S(=O)(=O)N1CCN(CC(=O)NCC2(N3CCOCC3)CCCCC2)CC1 was read as Giardia kill 11, MCF10A rerep -1%, SW480 rerep -13% and BCR signal inh 4%.
`CC(=O)OC(C)(C)/C=C/C(=O)[C@](C)(O)C1[C@H](O)C[C@@]2(C)C3CC=C4C(C=C(O[C@@H]5O[C@H](CO)[C@@H](O)[C@H](O)[C@H]5O)C(=O)C4(C)C)[C@]3(C)C(=O)C[C@]12C` (stereo partly drawn) gave Giardia kill 24, MCF10A rerep 5.2µM*, SW480 rerep 0.92µM* and BCR signal inh -21%.
Screening Cc1ccc(S(=O)(=O)Nc2cccc(-c3ccc4nncn4n3)c2)cc1 returned Giardia kill -8, MCF10A rerep 4.1µM*, SW480 rerep 2.6µM* and BCR signal inh inconclusive.
`Cc1cccc(N2C(=O)c3ccc(Br)cc3C2=O)n1` gave RORgamma inh -20%, VP16 counter 3% and BCR signal inh 2%.
Screening Cc1cc2cc3c(cc2nc1SCC(=O)Nc1nc(C)c(C)s1)OCO3 returned RORgamma inh inconclusive, Giardia kill 17, VP16 counter inconclusive, MCF10A rerep 4.1µM*, SW480 rerep 4% and BCR signal inh 5%.
For O=C(Cc1cccc(NC(=O)C2CCN(C(=O)C3CC3)CC2)c1)Nc1cccc(C(=O)N2CCCCC2)c1 the results were Giardia kill 36, MCF10A rerep 4% and SW480 rerep inconclusive.
Screening CCCC(=O)C1=C(O)C(c2cccc(Oc3ccccc3)c2)CCC1=O (stereo not drawn) returned RORgamma inh 13µM*, Giardia kill 24, VP16 counter inconclusive, MCF10A rerep -3%, SW480 rerep inconclusive and BCR signal inh -2%.
For O=C(OCC1OC(OC(=O)c2cc(O)c(O)c(OC(=O)c3cc(O)c(O)c(O)c3)c2)[C@@H](OC(=O)c2cc(O)c(O)c(OC(=O)c3cc(O)c(O)c(O)c3)c2)C(OC(=O)c2cc(O)c(O)c(OC(=O)c3cc(O)c(O)c(O)c3)c2)C1OC(=O)c1cc(O)c(O)c(OC(=O)c2cc(O)c(O)c(O)c2)c1)c1cc(O)c(O)c(OC(=O)c2cc(O)c(O)c(O)c2)c1 (stereo partly drawn) the results were RORgamma inh inconclusive, VP16 counter inconclusive, MCF10A rerep -11% and SW480 rerep -15%.
